D3 ag = agonists of human D3 dopamine receptor; max activation, %; 410,000 tested, 0.58% active; D3R DiscoveRx beta-arrestin cells, luminescence, 90 min; AID 652048; P35462; in the data active = max activation above about 30%; also: 0% is about no effect
Target sequence (P35462 whole entry, looked up): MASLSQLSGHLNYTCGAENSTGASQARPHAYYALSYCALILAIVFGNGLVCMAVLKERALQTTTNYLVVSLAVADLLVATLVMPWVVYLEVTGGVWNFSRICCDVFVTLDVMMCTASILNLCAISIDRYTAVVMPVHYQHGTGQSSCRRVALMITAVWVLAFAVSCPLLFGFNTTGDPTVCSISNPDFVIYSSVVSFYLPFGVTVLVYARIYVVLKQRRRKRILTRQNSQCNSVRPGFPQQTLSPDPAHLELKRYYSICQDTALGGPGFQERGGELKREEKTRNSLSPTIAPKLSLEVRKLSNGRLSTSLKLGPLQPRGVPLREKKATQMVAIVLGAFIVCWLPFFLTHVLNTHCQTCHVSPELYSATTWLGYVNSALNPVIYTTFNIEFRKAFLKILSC
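Agonist-mode cell screen: cells plated at 1500/well and incubated overnight at 37 °C, then exposed to library compounds for 90 min at 37 °C. Detection reagent was added for 30–60 min at room temperature, and luminescence was read.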
MCF10A rereplic = DNA re-replication induction in MCF 10a cells; MCF 10A DNA re-replication, Hoechst nuclear intensity, 48 h; AID 624296; Potency, µM (top dose mostly 46.1 µM), inactives show at the highest dose activity, positive = re-replication, hits mostly activators; 350,000 tested, 2.9% active; also: potency is read from the fitted curve at half-maximal effect; % of control where 0% means no effect; nearly all actives have a fitted effect of over 50% in size
KB-V1 cytotox = kills drug-selected multidrug resistant KB-V1 cells; 400,000 tested, 3.4% active; KB-V1 MDR cells viability, CellTiter-Glo, 72 h; Potency, µM (highest dose often 46.1 µM), most hits filed as cytotoxic; also: potency is read from the fitted curve at half-maximal effect; % is scaled to controls: 0 for no effect and ±100 for the full control effect; nearly all actives have a fitted effect of over 60% in size
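Potencies derive from concentration-effect curves fitted to normalized luminescence (CellTiter-Glo) of KB-V1 cells treated for 72 h at 37 degrees C in phenol-red-free DMEM containing 10% FBS.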
SW480 rerep = DNA re-replication induction in SW480 cells | SW480 DNA re-replication, Hoechst DNA content imaging, 48 h | Potency, µM (series often up to 46.1 µM), for inactives: at the top dose re-replication activation, hits mostly activators | 340,000 tested, 1.8% active; also: potency is read from the fitted curve at half-maximal effect; % of control where 0% means no effect; nearly all actives have a fitted effect of over 55% in size
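First, 250 cells per well were seeded. Next, compound or vehicle (23 nL) was pinned in, plates sat 48 hr at 37 C. Finally Hoechst was added for 40 min before fluorescence scanning.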
D3 antag = antagonists of human D3 dopamine receptor. D3R cells, DiscoveRx beta-arrestin luminescence, antagonist mode; hits give low values. max response, negative = inhibition, %. 360,000 tested, 2.5% active; in the data active = max response below about -50%; inconclusive = no clear call, values can overlap the other calls; also: % is scaled to controls: 0 for no effect and ±100 for the full control effect
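Cells expressing the human receptor were seeded at 1500 cells/well, incubated overnight at 37 degrees C in 5% CO2, then exposed to library compounds with dopamine controls for 90 minutes at 37 degrees C before luminescent detection.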
KB-3-1 tox = kills parental KB-3-1 adenocarcinoma cells; KB-3-1 viability, CellTiter-Glo ATP luminescence, 72 h; Potency, µM (titrated, usually from 46.1 µM), usual class: cytotoxic; 400,000 tested, 1.4% active; also: potency is read from the fitted curve at half-maximal effect; % is scaled to controls: 0 for no effect and ±100 for the full control effect; nearly all actives have a fitted effect of over 60% in size
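KB-3-1 cells, DMEM (no phenol red) + 10% FBS; compound by pin transfer, 72 h, 37 °C. Readout: CellTiter-Glo luminescence after 10 min. Data normalized, curve-fitted.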
Starred values were filed as active, the others as inactive. Most compounds without a hit are left out; they make up all but 8.9% or so of the library. Unless noted, calls follow the shape of the dose curve; as a rule, active = well fitted curve in the direction sought with a large enough effect; inconclusive = small, poorly fitted or top-dose-only effect, or another doubt; inactive = no such curve, though single readings can be large; an effect the other way counts as inactive or inconclusive.

How did CCc1cc(=O)oc2cc3occ(-c4ccc(OC)c(F)c4)c3cc12 do in these assays?
D3 ag: -4.3; MCF10A rereplic: 2.31µM*; KB-V1 cytotox: 1.64µM*; SW480 rerep: inconclusive; D3 antag: -11.8; KB-3-1 tox: 18.4µM*

How did CC(=O)c1ccccc1OCC(O)CN1CCN(c2ccccn2)CC1 (centres undefined) do in these assays?
D3 ag: 14.9; MCF10A rereplic: -0.8%; KB-V1 cytotox: inactive; SW480 rerep: inconclusive; D3 antag: -11.6; KB-3-1 tox: inactive

How did COc1ccc(/C=C(\C#N)c2nc(-c3cc(Cl)ccc3OC)cs2)cc1 do in these assays?
D3 ag: -15.4; KB-V1 cytotox: inactive; KB-3-1 tox: inactive

How did Cc1cccn2c(=O)c3cc(C(=O)NCCN4CCOCC4)c(=N)n(CCCN4CCOCC4)c3nc12 do in these assays?
D3 ag: -5.6; MCF10A rereplic: inconclusive; KB-V1 cytotox: inactive; SW480 rerep: 1.16µM*; D3 antag: -23.0; KB-3-1 tox: inactive

Results for COc1ccccc1NC(=O)c1c(N=Cc2c(O)ccc3ccccc23)cnn1C ?
D3 ag: -11.4; MCF10A rereplic: inconclusive; KB-V1 cytotox: inconclusive; SW480 rerep: inconclusive; D3 antag: inconclusive; KB-3-1 tox: 20.6µM*

What do the screens show for `Cc1cc(NC(=O)c2ccc(Br)o2)ccc1NC(=O)c1ccco1`?
D3 ag: -1.6; MCF10A rereplic: -3.0%; KB-V1 cytotox: 10.3µM*; SW480 rerep: -3.1%; D3 antag: 0.2; KB-3-1 tox: inconclusive

What do the screens show for `O=C(Nc1cc(-c2nc3ncccc3o2)ccc1Cl)c1ccc([N+](=O)[O-])o1`?
D3 ag: -10.0; MCF10A rereplic: 1.3µM*; KB-V1 cytotox: inconclusive; SW480 rerep: 1.3µM*; D3 antag: -3.2; KB-3-1 tox: 3.66µM*

How did CCOc1ccc(OCCNC(=O)c2cc(C3CC3)nc3c2cnn3C(C)C)cc1 do in these assays?
D3 ag: -15.3; MCF10A rereplic: 18.2%; KB-V1 cytotox: inconclusive; SW480 rerep: 2.2%; D3 antag: -6.1; KB-3-1 tox: inactive

What do the screens show for `Cc1nn(-c2ccc(N3CCCC3)nn2)c(C)c1CCC(=O)NCc1ccc(F)cc1`?
D3 ag: 3.0

What do the screens show for `CCc1ccc(NC(=O)c2ccccc2SC)cc1`?
D3 ag: 30.1*; MCF10A rereplic: -1.1%; KB-V1 cytotox: inactive; SW480 rerep: -1.4%; D3 antag: -13.0; KB-3-1 tox: inactive

Results for O=C(/C=C/c1ccc(Cl)cc1)Nc1cccc([S+](=O)([O-])Nc2ccccc2F)c1 ?
KB-V1 cytotox: inactive; KB-3-1 tox: inactive

Results for Cc1coc2c(C)c3oc(=O)c(CCC(=O)NCCCN4CCOCC4)c(C)c3cc12 ?
D3 ag: 11.6; MCF10A rereplic: 6.2%; KB-V1 cytotox: inconclusive; SW480 rerep: 3.1%; D3 antag: -10.3; KB-3-1 tox: inactive

Results for CSc1ccc(CN(C)CC(=O)Nc2ccc(C)cc2Br)cc1 ?
D3 ag: -35.2; MCF10A rereplic: 23.7%; KB-V1 cytotox: inactive; SW480 rerep: inconclusive; D3 antag: -55.6*; KB-3-1 tox: inactive

Results for CCCc1nc2sc3c(c2c(=O)n1NC(=O)c1ccco1)CC(C)(C)OC3 ?
D3 ag: 0.6; MCF10A rereplic: 17.5%; KB-V1 cytotox: inactive; SW480 rerep: 13.9%; D3 antag: 9.5; KB-3-1 tox: inactive

What do the screens show for `COc1ccc(-c2c(-c3ccc4c(c3)OCO4)noc2C)cn1`?
D3 ag: 1.3; MCF10A rereplic: 34.1%; KB-V1 cytotox: inconclusive; SW480 rerep: -5.5%; D3 antag: 2.9; KB-3-1 tox: inconclusive

How did Cc1cccc(N2CCN(C3(c4ccccc4)C(=O)c4ccccc4C3=O)CC2C)c1 (centres undefined) do in these assays?
D3 ag: -17.9; KB-V1 cytotox: inconclusive; KB-3-1 tox: inactive

Results for Cc1ccc2[nH]c3c(=O)n(N)c(C)nc3c2c1 ?
D3 ag: 3.8; MCF10A rereplic: 31.1%; KB-V1 cytotox: inactive; SW480 rerep: 6.51µM*; D3 antag: -18.8; KB-3-1 tox: inactive

What do the screens show for `O=C(NC1CCCc2ccccc21)c1ccc2c(c1)sc1nc(-c3ccccc3)cn12` (centres undefined)?
D3 ag: -16.2

Compound activity as filed in PubChem.
